Compound activity: PubChem BioAssay, National Center for Advancing Translational Sciences (NCATS)
This excerpt belongs to a sample that is enriched for hits.
Pf Dd2 growth: qHTS Primary assay for Inhibitors of Plasmodium falciparum Dd2 growth in vitro; AID 1347417, 2020; P. falciparum Dd2 growth, SYBR Green, 72 h; 120,000 compounds, 4.3% hits; Potency, µM (top dose mostly 28.9 µM), for the others: at the highest dose activity, negative = inhibition, usual class: inhibitors; active = well fitted inhibition curve with a large enough effect;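 also: plate controls were DMSO vehicle for no effect and reference drug for full effect; nearly all actives have a fitted effect of over 65% in size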
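Readout: SYBR Green fluorescence, 485 nm excitation, 535 nm emission, after ~16 h lysis at 37C. Before that, Dd2-infected red cells (2.5% hematocrit) grew 72 h with compound, 29 uM top final concentration.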
An asterisk follows results filed as active; i = inactive; [ ] = dose if it differs, or a comment. Potency is read from the fitted curve at half-maximal effect.

SMILES	Pf Dd2 growth
COc1ccc(Cl)cc1S(=O)(=O)N1CCC(n2cnnc2C)CC1	-26%
Cn1ccnc1CN1CCOC[C@H]1c1ncc(-c2cccc(Cl)c2)[nH]1	5µM*
Cc1ccc(NC(=O)C2CCCN(S(=O)(=O)c3ccc(F)cc3)C2)cc1 (centres undefined)	i
Cc1ccc(CNC(=O)N2CCC(N3C(=O)C4(CCCCC4)C3c3ccncc3)CC2)cc1 (centres undefined)	11µM*
CCOc1ccccc1NC(=O)Cn1c(=O)n(Cc2ccco2)c(=O)c2cccnc21	11µM*
CN1C(=O)CC(C(=O)O)C12CCN(C(=O)Cc1cccc(F)c1)CC2 (centres undefined)	-1%
Cn1nccc1CN1CCC2(CC1)CNC(=O)c1ccccc1O2	39%
CNC(=O)c1cccc(-n2c(C)nc3cccnc32)c1C	16%
CCN(CC)S(=O)(=O)c1ccc2oc(C(=O)NCc3ccccc3OC)c(C)c2c1	7.9µM*
Cc1ccc(C2Cn3nnc(C(=O)NCc4ccccc4C)c3CO2)cc1 (centres undefined)	-28%
Cc1ccc(NC(=O)N2CCCN(S(=O)(=O)c3ccccc3)CCC(=O)NCC2)cc1C	-27%
Cc1nc2ccccc2n1CCc1nc2c3ccccc3nc(SCC(=O)Nc3ccc(Br)cc3F)n2n1	i
O=C1N(C2CCOCC2)C[C@H]2CN(Cc3cccc(Cl)c3)CCN12	i
Cc1nnc2n1CCC(NC(=O)c1ccc3cc[nH]c3c1)CC2 (centres undefined)	5%
Cc1cc(Cl)ccc1OCCN1CCN(C(=O)[C@H]2CCC[C@H](O)C2)CC1	-20%
Cc1nc2cccnc2n1CC1CCCN(C(=O)Nc2cccc(C(F)(F)F)c2)C1 (centres undefined)	11µM*
CCOc1ccccc1C1C(C(=O)Nc2ccccc2)=C(C)Nc2nc(-c3ccccc3)nn21 (centres undefined)	-19%
CCOC(=O)c1c(C)n(-c2ccccc2)c2ccc(OC(=O)c3ccccc3)cc12	2.8µM*
Cc1ccc(C)c(N2CCN(S(=O)(=O)c3ccc4c(c3)CCCN4C(=O)C3CCC3)CC2)c1	6%
COc1ccc(-c2ccc3nc(-c4ccc(C)c(F)c4)oc3c2)c(OC)c1OC	11%
CCN(C(=O)Cn1nc(Cc2ccncc2)c2ccccc2c1=O)c1cccc(Cl)c1	11µM*
COCCOc1cc(C)c2c(c1C)C[C@H]([C@H](C)C(=O)NC1CCCC1)CC2	i
COc1ccc(NC(=O)N[C@H]2[C@H](O)[C@@H](N3CCC(Cc4ccccc4)CC3)[C@@H]3OC[C@H]2O3)cc1	-15%
COC(=O)[C@@H]1Cc2c([nH]c3ccccc23)[C@H]2C[C@@H](NCCNC(C)=O)C[C@@H](c3ccc(C(C)C)cc3)N21	-21%
COCCNC(=O)[C@@H]1C[C@H](Oc2ccccc2)CN1C(=O)CC1CCCC1	-11%
SMILES	Pf Dd2 growth
Cc1ccccc1-c1noc(CCCC(=O)N2CCn3nc(CO)cc3C2)n1	-14%
O=C1NCc2ccccc2CC12CCN(Cc1cc(F)ccc1F)C2 (centres undefined)	-16%
CCOc1ccc(CNS(=O)(=O)c2ccc3c(c2)CCCN3C(C)=O)cc1	57%[5.79 µM]
O=C(c1nc(-c2ccc(Cl)nc2)c2cnccn12)N1CCCC1	9%
CCc1ccc(C(=O)NCCn2ccn3nc(-c4ccc(F)cc4)cc3c2=O)cc1	4µM*
CC(C)CCN1C(=O)CC[C@]2(C(=O)N3CCN(c4ccc(F)cc4)CC3)CCCC[C@@H]12	10µM*
CN(CCc1nc2ccc(Cl)cc2[nH]1)c1cc(C2CC(O)C2)nc(N)n1 (centres undefined)	i
Cc1cccc(-n2c(-c3ccco3)nc3c(cnn3-c3ccc(F)cc3)c2=O)c1	i
Cn1cccc1C(=O)N1C[C@@H](Oc2cccnc2)C[C@H]1C(=O)N1CCCC1	-18%
Cc1ccc(OCc2ccc(-c3nc(C#N)c(N4CCN(c5cccc(Cl)c5)CC4)o3)o2)cc1	-8%
COc1ccc(CC(=O)NCc2ccc3c(c2)CCN3C(=O)c2cccc(C)c2)cc1	i
O=C(Nc1ccccc1F)c1oc2ccccc2c1NC(=O)c1c(F)cccc1F	-20%
CCCc1ccc(S(=O)(=O)N2CCN(C3CCN(CCC(C)C)C3=O)CC2)cc1 (centres undefined)	5.6µM*
CCOC(=O)c1c(C)oc2nc(C)nc(Nc3cc(C)ccc3OC)c12	-9%
O=C(c1cccc(OC(F)F)c1)N1CC[C@H](N2CCOCC2)[C@H](CCCO)C1	-9%
CCOc1ccc(-c2nnc(Nc3ccc(S(N)(=O)=O)cc3)c3ccccc23)cc1	13%
O=C1NCCCCCCN(Cc2ccncc2)[C@@H]2CN(C3CCOCC3)CC[C@@H]12	8%
O=C(Cn1nc2c(cc1=O)CCCCC2)Nc1ccncc1	12%
Fc1ccc(-c2noc(-c3nnn4c3COC(c3ccc(Cl)cc3)C4)n2)cc1 (centres undefined)	i
O=C(c1ccc(N2CCC(CO)CC2)nc1)N1CCC(N2CCOCC2)CC1	11%
COc1ccc2c(c1)OCC(CNC(=O)c1cc(-c3ccncc3)n[nH]1)C2 (centres undefined)	13µM*
O=C(c1ccc(OC2CCN(C(=O)C3CCOC3)CC2)nc1)N1CCOCC1 (centres undefined)	55%
CCOc1cccc(C(=O)Nc2ccc(NC(=O)c3ccc(Br)cc3)cc2)c1	i
Cc1ccc(O)c(NC(=O)c2noc3c2CCCCC3)c1	4.5µM*
Cc1ccc(C(=O)N2CCC(N3Cc4ccccc4C3=O)CC2)cc1	13%
SMILES	Pf Dd2 growth
Cc1noc(C)c1S(=O)(=O)N(CC(=O)Nc1ccc(C(F)(F)F)cc1)c1ccc(C(C)C)cc1	11µM*
Cn1ncc(N2CCC(NC(=O)Cc3ccc(F)cc3)CC2)cc1=O	-11%
Fc1ccc(Nc2ncnc3onc(-c4cccc(Cl)c4)c23)c(F)c1	26%
COc1ccc(-n2c(SCC(=O)N3CCCc4ccccc43)nc3c([nH]c4ccccc43)c2=O)cc1	12%
O=C(Cc1c[nH]c2ncc(-c3ccccc3)cc12)Nc1cccnc1	-29%[44.1 µM]
CC1=C[C@@H](CN2CCC[C@H]2CO)[C@H](C(C)C)C[C@H]1Cc1nnc(-c2ccc(N(C)C)cc2)o1	1.4µM*
Cc1ccn(CC(=O)N2CCC(C3CCN(S(C)(=O)=O)CC3)C2)n1 (centres undefined)	12%
COc1ccc(-c2nc(S(=O)(=O)c3ccccc3)c(N3CCC(C)CC3)o2)cc1	31%
Cc1ccc(C)c(Cn2c(=O)n(Cc3ccc(C(=O)NC4CCN(Cc5ccccc5)CC4)cc3)c(=O)c3ccccc32)c1	-3%
CC(C)(C)c1ccc(-c2cc(C[C@H]3CNCC[C@H]3CC(=O)N3CCC(Cc4ccccc4)CC3)no2)cc1	i
Cc1ccc(C2Cn3nnc(-c4nc(-c5cccc(Cl)c5)no4)c3CO2)c(C)c1 (centres undefined)	-6%
Cc1ccc2nc([C@H]3CCN(Cc4cccs4)C3)[nH]c2c1	-17%[44.1 µM]
CC(C)CN1C(=O)CCc2cc(NC(=O)c3ccc(N(C)C)cc3)ccc21	-25%
Cc1ccc(NC(=O)C2CCN(C(=O)c3nnn4c3COC(c3ccc(C)cc3)C4)CC2)cc1 (centres undefined)	i
O=C(Cc1ccccc1)NCC1CN(C(=O)Cc2cccc(Oc3ccccc3)c2)CC12CN(c1ccccc1)C2 (centres undefined)	-14%
COc1cc(C2c3c(oc4cc(C)c(C)cc4c3=O)C(=O)N2CCCN2CCOCC2)ccc1O (centres undefined)	12%
COCCc1nncn1C1CCN(C(=O)c2ccccc2OC(F)(F)F)CC1	1%
COc1ccccc1C(=O)N1CCC(C)(C(=O)O)CC1	12%[44.1 µM]
O=C1Nc2ccccc2CC12CCN([S+](=O)([O-])c1cccc(C(F)(F)F)c1)C2 (centres undefined)	1%
